# Measured values as given in the supplement of paper PMC6555819.
# Columns and labels:
# Assay in all cases: PBM binding z-score (relative to random genomic background probes); higher = stronger binding; sequences stand for … in GC…GCGATTGACAGCGTAGAATGAAGG
# [1] = system: FXR:RXRa (NR concentration 270 nM, RXRa partner concentration 90 nM)
# In short: (§1)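 For binding z-scores, the reference was random background probes on custom Agilent 4×180K protein-binding microarrays. These arrays were incubated 1 h with ligand-free nuclear receptor dimers in PBS pH 7.4, 2% milk, 0.02% Triton X-100, 1 mM DTT, 0.2 mg/mL BSA and 0.4 mg/ml salmon testes DNA. Fluorescence was scanned after antibody detection of each partner (one per run) and regression-normalized.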
# [2] = system: LXRa:RXRa (NR concentration 270 nM, RXRa partner concentration 90 nM)
# In short: as §1
# [3] = system: LXRa homodimer (NR concentration 270 nM)
# In short: as §1
# [4] = system: LXRb:RXRa (NR concentration 270 nM, RXRa partner concentration 90 nM)
# In short: as §1
# [5] = system: LXRb homodimer (NR concentration 270 nM)
# In short: as §1
# [6] = system: PPARa:RXRa (NR concentration 270 nM, RXRa partner concentration 90 nM)
# In short: as §1
# [7] = system: PPARg:RXRa (NR concentration 180 nM, RXRa partner concentration 90 nM)
# In short: as §1
# [8] = system: PPARg:RXRa 270nM:90nM, anti-RXR (NR concentration 270 nM, RXRa partner concentration 90 nM)
# In short: as §1
# [9] = system: PPARg:RXRa 30nM:10nM, anti-RXR (NR concentration 30 nM, RXRa partner concentration 10 nM)
# In short: as §1
# [10] = system: PPARg:RXRa 90nM:30nM, anti-RXR (NR concentration 90 nM, RXRa partner concentration 30 nM)
# In short: as §1
# [11] = system: PPARg:RXRa DBDmut IVT, anti-RXR (DBD mutation: RXRa K156A/R161A, NR concentration 270 nM, RXRa partner concentration 90 nM)
# In short: as §1
# [12] = system: PPARg:RXRa IVT, anti-PPARg (NR concentration 270 nM, RXRa partner concentration 90 nM)
# In short: as §1
# [13] = system: PPARg DBDmut:RXRa IVT, anti-PPARg (DBD mutation: PPARg1 K132A/R137A, NR concentration 270 nM, RXRa partner concentration 90 nM)
# In short: as §1
# [14] = system: PPARg DBDmut IVT, anti-PPARg (DBD mutation: PPARg1 K132A/R137A, NR concentration 270 nM)
# In short: as §1
# [15] = system: PPARg homodimer (NR concentration 180 nM)
# In short: as §1
# [16] = system: PXR:RXRa (NR concentration 270 nM, RXRa partner concentration 90 nM)
# In short: as §1
# [17] = system: PXR homodimer (NR concentration 270 nM)
# In short: as §1
# [18] = system: RARa:RXR (NR concentration 270 nM, RXRa partner concentration 90 nM)
# In short: as §1
# [19] = system: RARa homodimer (NR concentration 270 nM)
# In short: as §1
# [20] = system: RARb:RXRa (NR concentration 270 nM, RXRa partner concentration 90 nM)
# In short: as §1
Sequence,PBM binding z-score [1],PBM binding z-score [2],PBM binding z-score [3],PBM binding z-score [4],PBM binding z-score [5],PBM binding z-score [6],PBM binding z-score [7],PBM binding z-score [8],PBM binding z-score [9],PBM binding z-score [10],PBM binding z-score [11],PBM binding z-score [12],PBM binding z-score [13],PBM binding z-score [14],PBM binding z-score [15],PBM binding z-score [16],PBM binding z-score [17],PBM binding z-score [18],PBM binding z-score [19],PBM binding z-score [20]
GTACCAAGGTGAATAGGTCGTTAATGAGTAGGCG,0.719,0.484,-0.0766,0.302,-0.312,2.18,1.38,1.71,0.588,1.07,1.75,2.66,0.399,0.346,1.46,0.664,0.393,1.44,0.00305,1.91
AGTCAAAGTTCATCTAGATAACGTAAGATATGCT,7.05,5.89,5.02,4.13,1.82,5,6.44,6.12,3.12,5.43,0.216,2.84,1.25,1.73,2.62,5,4.36,3.39,1.59,4.9
ATCGAAAGGTCGTGAGGTGCGTATACAGAAAGGC,5.17,3.73,-0.157,2.99,-0.0634,5.18,3.39,3.76,1.13,2.4,0.0193,1.75,0.734,0.404,1.37,2.98,0.197,3.01,0.318,3.85
AGAATGAGGTTATACGTATATCAGGGAAGAAAGT,2.23,2.1,0.245,2.04,0.468,3.47,2.58,2.29,1.04,1.85,2.88,2.25,1.21,1.56,1.21,1.45,0.473,1.92,0.666,1.44
ATATGTAGATTATCGGGTCATTCAGTTTGCGCAT,2.14,2.5,1.98,2.47,0.87,2.81,1.63,1.77,0.662,1.31,2.57,2.72,1.49,1.26,1.63,3.39,6.51,2.84,0.767,1.85
CAAACTAGGTCAAAGGCCAAAGTCGAGCCAACCA,5.15,3.93,0.637,3.08,-0.153,6.63,11.3,9.98,9.75,10.9,7.91,8.52,1.47,0.202,1.73,2.9,0.159,4.68,0.255,4.31
CTACCAAGGTGAACATGGTCGTTGATTACTATTC,0.63,0.673,-0.0625,1.05,-0.345,1.73,0.829,0.843,0.0499,0.359,2.77,2.62,0.872,-0.0867,0.593,0.435,-0.201,1.12,0.284,1.66
ATCGAAAGGTTGTGAGGTGAGTATACAGAAAGGC,0.714,0.605,-0.189,0.771,0.139,1.68,0.892,0.732,0.508,0.523,-0.125,0.638,0.845,0.495,0.431,0.336,0.498,1.15,0.35,1.45
TCTAGTAGTTGAAGGGCAACCGACGAGTCCGTTT,0.63,0.618,-0.0916,0.268,-0.134,0.455,-0.018,1.65,2.83,2.22,1.78,0.527,0.13,-0.187,0.499,0.507,0.346,-0.0241,0.58,1.4
AGAACGAGTGCACGCTGAGTTGATAGCAGAGTAG,-0.478,-0.297,-0.632,-0.327,-1.13,0.0263,0.542,-0.2,-0.197,-0.307,-0.434,0.0753,0.194,-0.145,-0.176,0.739,0.603,-0.0592,-0.662,0.298
GCTTACGGGTCAAAGTTTATAGCATGAATAGAAT,6.86,4.62,0.38,4.67,0.532,6.2,9.24,8.11,7.16,8.84,4.19,5.17,1.43,1.62,2.34,4.83,1.1,6.42,0.895,4.06
AGAATGAGTTTAAGATCAGGGAAACAGAATACAT,-0.0291,-0.0527,-0.102,-0.0907,-0.243,-0.0432,0.814,-0.0778,0.203,0.0165,-0.319,-0.227,0.514,0.367,0.191,0.341,0.729,0.163,0.965,0.406
ATATGTAGGTTAAGGGTCATCCAGGTTGGTTCGC,4.92,5.03,2.83,4.66,1.61,6.89,12.2,10.6,11.2,12.3,7.61,8.22,4.43,2.04,4.33,5.87,2.5,6.77,2.63,3.99
